# Source: PubChem BioAssay (NCI)
# Several values for one entry are separate records, joined by “and”; a condition that tells them apart may be missing. Identical values can stand only once. Compounds without any hit were thinned out: in the full panel of roughly 79,000, 15% have a hit. Values without a mark were called inactive. Activity calls are given as the source filed them. Rule as the data show it: active = growth inhibition above about 70%; inactive = the rest.
# Legend:
# [1] = NCI Yeast Anticancer Drug Screen. Data for the rad50 strain (AID 155);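 also: 0% = growth of vehicle-only cultures of the same strain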; details: S. cerevisiae rad50 strain growth inhibition, active compounds read high; at 50.0 µM unless noted
# Summary of the method: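 Growth of the mutant yeast was measured after compound exposure and referenced to vehicle-treated cultures.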
# [2] = NCI Yeast Anticancer Drug Screen. Data for the mec2-1 strain (AID 157); details: S. cerevisiae mec2-1 strain, active compounds read high; at 50.0 µM unless noted
# Summary of the method: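 Vehicle-treated cultures served as reference for growth inhibition of compound-exposed mec2-1 yeast.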
# [3] = NCI Yeast Anticancer Drug Screen. Data for the sgs1 mgt1 strain (AID 161);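 also: 0% = growth of cultures given vehicle only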; details: S. cerevisiae sgs1 mgt1 strain, active compounds read high; at 50.0 µM unless noted
# Summary of the method: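 Mutant yeast exposed to compound; growth scored against vehicle-only wells.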
# [4] = NCI Yeast Anticancer Drug Screen. Data for the cln2 rad14 strain (AID 165);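 also: 0% = growth equal to vehicle treated cultures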; details: S. cerevisiae cln2 rad14 strain, active compounds read high; at 50.0 µM unless noted
# Summary of the method: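 Each compound was tested on cln2 rad14 yeast. Inhibition of growth was calculated against vehicle-exposed controls.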
# [5] = NCI Yeast Anticancer Drug Screen. Data for the bub3 strain (AID 167); details: S. cerevisiae bub3 mutant strain, active compounds read high; at 50.0 µM unless noted
# Summary of the method: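 Whole-cell yeast assay. The mutant strain was incubated with compounds, and growth inhibition was determined by comparison with vehicle-treated cells.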
# [6] = NCI Yeast Anticancer Drug Screen. Data for the mlh1 rad18 strain (AID 175); details: S. cerevisiae mlh1 rad18 strain growth inhibition, active compounds read high; at 50.0 µM unless noted
# Summary of the method: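 Vehicle-treated cultures served as the reference for growth inhibition in a yeast strain carrying DNA damage repair alterations exposed to each compound.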
Compound,growth inhibition [1],growth inhibition [2],growth inhibition [3],growth inhibition [4],growth inhibition [5],growth inhibition [6]
Cc1noc(NS(=O)(=O)c2ccc(Nc3nc(CC(=O)Nc4ccccc4)cs3)cc2)c1C,18.4%,-19.1%,17.2%,12.7%,-17.1%,9.2%
C[C@H]1CC[C@@H]2O[C@@]23C(=O)OC2OC(C)(C)[C@@H]([C@H]2O)[C@]13C,-18.6%,-4.85%,-26%,-0.35%,-5.2%,-10.9%
Nc1nc(N)c(CCCCc2ccccc2)c(Cc2ccccc2)n1,-10.2%,-10.5%,-2%,-40%,3.7%,-7.4%
COC(=O)CC(C)N(c1ccc(Cl)c(Cl)c1)S(=O)(=O)c1ccc(C)cc1 (stereo not given),37.9%,-0.15%,4.1%,-19.1%,-6.05%,11.1%
OCCCCCSc1ccccc1,17.4%,4.35%,7.95%,1.95%,-11.1%,7.3%
COc1ccc(C)cc1NC(=O)OCCCl,3.1%,2.35%,2.65%,5.95%,11.1%,-5.3%
O=C(Oc1ccccc1)C(=O)Oc1ccccc1,-20.6%,-24.9%,-8.75%,-15.4%,-0.1%,6.4%
COC(=O)/C(C#N)=N/O,16.6%,-39.1%,-22.8%,8.4%,-7.7%,-21.6%
COc1ccc(-c2cc(-c3ccco3)c(C#N)c(=O)[nH]2)cc1,3.95%,6.2%,14.2%,14.2%,8.65%,27.3%
CCN1CCNC(c2ccccc2)C1(C)C (stereo not given),-2.35%,-5.45%,-10%,-15.7%,-5.95%,3.4%
Cn1c2ccccc2c2nnc(NCCCO)nc21,18.9%,21.7%,18.8%,43.3%,25%,11.2%
OC1(c2cccc(C(F)(F)F)c2)CCN(C2CC2c2ccccc2)CC1 (stereo not given),87.2% (active),77.7% (active),90.8% (active),85.1% (active),84.3% (active),81.5% (active)
Cc1cn(C2CC(O)C(CO)O2)c(=O)nc1N1CCSCC1 (stereo not given),2.5%,-7.05%,-2.6%,-32.8%,-12%,-8.8%
Cc1ccc(C2=NN(c3ccccc3)C(c3ccccc3)C2NC2CCCCC2)cc1 (stereo not given),41.1%,-12.3%,19.6%,-27.4%,0.5%,10.3%
CC1(C)COC2(CCCCC2)OC1,12.8%,4.4%,-10.6%,-30.1%,-1.7%,8.95%
O=S1(=O)C(c2cccc(F)c2)=C(O)c2cc3ccccc3nc21,15.8%,5.45%,11.6%,-20.6%,-23.8%,9.45%
C1=C(N2CCCC2)C(=[N+]2CCCC2)C(N2CCCC2)=C1,3.65%,-2.45%,5.55%,-7.25%,1.5%,9.15%
CCN(CC)CCC1CCCCN1CC(=O)N1c2ccccc2NC(=O)c2ccccc21 (stereo not given),-2.9%,2%,8.9%,8.2%,-0.9%,0.25%
c1ccc(CNCCNCc2ccccc2)cc1,0.3% and 58.3%,4.75% and -16.4%,14.4% and 50.9%,-56.7% and -11.3%,-11.7% and 0.05%,-5.35% and 46%
Cc1ccc(C)c(NC(=O)NC(C)(C)C)c1,-0.2%,-22.4%,-2.7%,-55.1%,-5.65%,-4.5%

Compound,growth inhibition [1],growth inhibition [2],growth inhibition [3],growth inhibition [4],growth inhibition [5],growth inhibition [6]
CC(C)OC(=O)C(O)c1ccccc1 (stereo not given),18.2%,-17.1%,-25.4%,-50%,-9.45%,8.2%
CC(=O)OC1CCC2(C)C(C1)C(=O)OC1C2CCC2(C)C(C(C)CCCC(C)C)CCC12 (stereo not given),27.4%,3.55%,2.75%,-12.7%,-3.85%,23.4%
C/C(=C\C(=O)c1ccc(Sc2ccccc2)cc1)c1ccc(Sc2ccccc2)cc1,25.1%,-4.85%,6.15%,-17.6%,24.1%,21.2%
O=C1NCCCc2nonc21,18.9%,16.4%,7.9%,4%,4%,5.2%
COc1cc(/C=N/NC(=O)c2ccccc2NC(=O)c2ccccc2)ccc1O,2.05%,-13%,20.1%,-32.5%,37.7%,30.9%
COc1ccccc1NC(=O)Oc1c(C(C)C)cccc1C(C)C,-5.35%,5.75%,-3.7%,-1.1%,20%,-17.4%
COc1ccccc1C(O)C(C)C (stereo not given),-17.6%,-11.3%,3.9%,-15.8%,-5.25%,-24.1%
CCCCCCCCCCCCCCCOc1ccc(OCCCCCCCCCCCC)cc1,37.8%,-6.3%,16.4%,-33%,4.25%,11.8%
O=C1OC(Oc2ccccc2)c2cc3c(cc21)OCO3 (stereo not given),20.4%,-6.05%,21.3%,20.6%,17.9%,29.5%
Cc1cc(Cl)cc2c1OC(C)OC2=O (stereo not given),-7.85%,0.2%,-17.6%,-5.6%,11.6%,28.6%
COCCN(CCOC)C(=O)Nc1ccc(Cl)cc1,4.6%,5.5%,10.4%,4.5%,0.8%,9.75%
O=c1[nH]c2ccc([N+](=O)[O-])cc2nc1/C(=N/Nc1ccccc1)C(O)c1ccco1 (stereo not given),-4.6%,-9.1%,-12.8%,6%,-10.6%,12.9%
CC1(C)OCC[C@@H]1[Si](C)(C)C,17.6%,21.6%,14.2%,2.8%,-3.45%,-19.6%
COc1cc(CC2(C#N)c3ccccc3C=CN2C(=O)c2ccccc2)c(Oc2cc(CC3(C#N)c4ccccc4C=CN3C(=O)c3ccccc3)ccc2OC)cc1OC (stereo not given),4.65%,8.85%,15.3%,-5.6%,3.85%,32.9%
Cc1cc(Cl)ccc1OCC(=O)NCCO,33.4%,19.9%,13.8%,10.4%,2.8%,12%
CC(=O)c1cc2c(cc1O)oc1c(C)ccc(C)c12,20.8%,-3.4%,5.55%,18.2%,-29.7%,-13.8%
[N-]=[N+]=Nc1ccc2nc(N)nc(N)c2c1,-4.25%,5.7%,2.85%,-33.9%,-7.45%,-5.2%
CN1C(=O)OC2OC(C)(c3ccc(S(=O)(=O)c4ccccc4)cc3)C(=O)CC21 (stereo not given),-7.1%,22.7%,-10.5%,-27%,5.65%,2.25%
Cn1nnn(Cc2ccccc2)/c1=N/C(=S)Nc1ccccc1,-11.6%,-6.75%,-4.05%,-7.45%,3.1%,-21.4%
CN(C)C[C@@H]1C2C=CC(C2)[C@@H]1CO (stereo not given in full),-6.5%,4.55%,-0.9%,4.95%,2.25%,-10.6%
